Measured values as given in PubChem BioAssay (NCATS).
Results filed as inconclusive are left out. Some structures have more than one record in an assay (separate samples or runs), and their calls can disagree. The source made the active and inactive calls. Unless noted, calls follow the shape of the dose curve; as a rule, active = well fitted curve in the direction sought with a large enough effect; inconclusive = small, poorly fitted or top-dose-only effect, or another doubt; inactive = no such curve, though single readings can be large; an effect the other way counts as inactive or inconclusive.

What was measured:
[1] = target: Cytochrome P450 1A2 (Homo sapiens) (UniProt P05177); test: p450-cyp1a2 (AID 410; calls by dose curve; also: potency is read from the fitted curve at half-maximal effect;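 as to activity change, negative = inhibition: -100% = full effect of reference inhibitor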); conditions: recombinant CYP1A2, luciferin-ME demethylation, luminescence; series mostly up to 25.6 µM
Cytochrome P450 1A2 (Homo sapiens), sequence (P05177 whole entry, looked up): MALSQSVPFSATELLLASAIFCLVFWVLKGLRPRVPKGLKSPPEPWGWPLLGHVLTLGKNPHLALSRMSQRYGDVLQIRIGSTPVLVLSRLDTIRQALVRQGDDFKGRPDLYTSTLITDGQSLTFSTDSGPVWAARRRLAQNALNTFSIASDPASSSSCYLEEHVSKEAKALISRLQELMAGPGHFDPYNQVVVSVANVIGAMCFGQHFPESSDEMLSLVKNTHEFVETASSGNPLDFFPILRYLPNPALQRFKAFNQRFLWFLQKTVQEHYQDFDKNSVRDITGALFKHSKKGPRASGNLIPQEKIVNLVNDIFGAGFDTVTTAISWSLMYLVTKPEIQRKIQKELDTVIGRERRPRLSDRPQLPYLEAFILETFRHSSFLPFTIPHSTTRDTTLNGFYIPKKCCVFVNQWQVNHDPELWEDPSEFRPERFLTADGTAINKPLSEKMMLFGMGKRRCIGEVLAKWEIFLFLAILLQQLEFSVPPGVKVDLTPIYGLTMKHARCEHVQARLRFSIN
How it was run: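 20nM CYP1A2 with 100uM Luciferin-ME (at Km) in 100mM KPO4; compound preincubated 10 min, NADPH regeneration added, 60 min at room temperature. Luciferin quantified by luminescence after detection reagent; normalized to 57 uM furafylline.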

[2] = NFAT Signaling Pathway (AID 444; active = well fitted curve in either direction with a large enough effect, not every such curve was filed as active;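 also: carbachol stimulus at about its EC50 of 1 µM final; % is scaled to controls: 0 for no effect and ±100 for the full control effect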); conditions: Jurkat NFAT-bla M1, carbachol, beta-lactamase ratio, 5 h; at 17.2 µM (top of the series) unless noted
How it was run: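 Read-out: CCF4 FRET ratio (460 nm/530 nm) after 1 h RT dye loading, used for %activity and AC50 from titration series. Cells: Jurkat NFAT-β-lactamase/M1 line, treated with compound plus 1 uM carbachol for 5 h, 37 °C.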

[3] = target: Cytochrome P450 2D6 (Homo sapiens) (UniProt P10635); test: qHTS Assay for Inhibitors and Substrates of Cytochrome P450 2D6 (AID 891); conditions: recombinant CYP2D6, luciferin-ME EGE luminescence; series mostly up to 57.1 µM; also: nearly all actives have a fitted effect of over 60% in size; also: potency is read from the fitted curve at half-maximal effect;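 as to activity change, negative = inhibition: luciferin methyl ether substrate demethylated by CYP2D6 with NADPH regeneration; % is scaled to controls: 0 for no effect and ±100 for the full control effect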
Cytochrome P450 2D6 (Homo sapiens), sequence (P10635 whole entry, looked up): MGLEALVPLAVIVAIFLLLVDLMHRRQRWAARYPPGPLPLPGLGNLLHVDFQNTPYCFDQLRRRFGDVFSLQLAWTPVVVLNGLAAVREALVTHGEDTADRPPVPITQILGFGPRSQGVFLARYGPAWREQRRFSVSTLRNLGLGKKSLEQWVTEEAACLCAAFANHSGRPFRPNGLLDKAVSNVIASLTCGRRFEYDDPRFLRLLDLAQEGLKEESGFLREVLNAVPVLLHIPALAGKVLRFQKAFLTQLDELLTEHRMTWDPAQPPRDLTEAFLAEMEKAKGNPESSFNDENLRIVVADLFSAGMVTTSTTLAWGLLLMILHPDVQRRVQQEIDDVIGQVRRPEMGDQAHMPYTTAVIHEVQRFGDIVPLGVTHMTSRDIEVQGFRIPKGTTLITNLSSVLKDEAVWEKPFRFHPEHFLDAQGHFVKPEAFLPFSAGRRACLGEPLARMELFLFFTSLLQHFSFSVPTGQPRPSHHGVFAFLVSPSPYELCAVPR
How it was run: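 Human CYP2D6 (5 nM) with 30 uM Luciferin-ME EGE (at Km) in 100 mM KPO4, compound preincubated 10 min, then NADPH regeneration system for 60 min at room temperature. Luciferin read by luminescence; normalized to 1.43 uM quinidine.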

[4] = target: ATP-dependent 6-phosphofructokinase (Trypanosoma brucei brucei) (UniProt O15648); test: qHTS Assay to Find Inhibitors of T. brucei phosphofructokinase: hit validation (AID 492961);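 also: luminescence reports ADP formed as PFK phosphorylates fructose-6-phosphate with ATP; % is scaled to controls: 0 for no effect and ±100 for the full control effect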; conditions: T. brucei PFK, ADP-Glo luminescence; series mostly up to 24.3 µM
ATP-dependent 6-phosphofructokinase (Trypanosoma brucei brucei), sequence (O15648 whole entry, looked up): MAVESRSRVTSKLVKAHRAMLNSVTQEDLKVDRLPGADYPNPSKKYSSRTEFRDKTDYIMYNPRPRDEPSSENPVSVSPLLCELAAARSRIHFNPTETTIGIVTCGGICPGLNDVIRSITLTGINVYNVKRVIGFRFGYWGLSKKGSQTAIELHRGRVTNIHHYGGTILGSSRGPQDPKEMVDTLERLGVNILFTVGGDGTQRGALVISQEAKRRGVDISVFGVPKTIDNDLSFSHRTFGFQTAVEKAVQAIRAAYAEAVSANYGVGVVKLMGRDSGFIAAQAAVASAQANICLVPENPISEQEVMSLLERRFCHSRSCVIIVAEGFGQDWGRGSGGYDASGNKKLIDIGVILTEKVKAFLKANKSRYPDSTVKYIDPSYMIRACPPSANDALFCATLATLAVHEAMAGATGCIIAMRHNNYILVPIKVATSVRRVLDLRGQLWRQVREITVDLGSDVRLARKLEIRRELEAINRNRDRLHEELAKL
How it was run: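 In this biochemical qHTS validation, titrated compounds were tested against 1.25 nM PFK with 0.1 mM ATP and 0.5 mM F6P. Percent activity came from controls lacking or containing enzyme.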

[5] = S16 Schwann cell PMP22 intronic element beta-lactamase assay (AID 624044; calls by dose curve;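 also: 0% = DMSO and -100% = potassium clavulanate positive control; nearly all actives have a fitted effect of over 15% in size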); conditions: S16 rat Schwann cells, PMP22 element beta-lactamase FRET, 24 h; series mostly up to 17.1 µM
How it was run: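 Rat S16 Schwann cells with beta-Lac driven by a PMP22 intronic element, compound-treated 24 h at 37 °C. LiveBLAzer FRET B/G read: 460 nm normalized to potassium clavulanate vs DMSO; 535 nm FRET as viability; concentration-effect curves classified.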

[6] = test system: 7G8; test: qHTS profiling for inhibitors of Plasmodium falciparum proliferation (AID 504749); also: nearly all actives have a fitted effect of over 60% in size; also: potency is read from the fitted curve at half-maximal effect; conditions: P. falciparum in erythrocytes, SYBR Green DNA, 72 h; series mostly up to 12.8 µM
How it was run: (§1)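 Infected RBCs, 0.3% parasitemia/2.5% Hct final; cpd 72 h, 37 C, 5% CO2; lysis buffer with saponin/triton/SYBR Green I, o/n RT dark; FI 485/535; norm. to artemisinin (0.29 uM) and DMSO.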

[7] = test system: CP335; test: as above; conditions: P. falciparum in erythrocytes, SYBR Green DNA, 72 h; series mostly up to 12.8 µM
How it was run: as §1

[8] = target: Cytochrome P450 3A4 (Homo sapiens) (UniProt P08684); test: qHTS Assay for Inhibitors and Substrates of Cytochrome P450 3A4 (AID 884); conditions: recombinant CYP3A4, Luciferin-PPXE luminescence; series mostly up to 57.1 µM; also: nearly all actives have a fitted effect of over 50% in size; also: potency is read from the fitted curve at half-maximal effect; as to activity change, negative = inhibition: % is scaled to controls: 0 for no effect and ±100 for the full control effect
Cytochrome P450 3A4 (Homo sapiens), sequence (P08684 whole entry, looked up): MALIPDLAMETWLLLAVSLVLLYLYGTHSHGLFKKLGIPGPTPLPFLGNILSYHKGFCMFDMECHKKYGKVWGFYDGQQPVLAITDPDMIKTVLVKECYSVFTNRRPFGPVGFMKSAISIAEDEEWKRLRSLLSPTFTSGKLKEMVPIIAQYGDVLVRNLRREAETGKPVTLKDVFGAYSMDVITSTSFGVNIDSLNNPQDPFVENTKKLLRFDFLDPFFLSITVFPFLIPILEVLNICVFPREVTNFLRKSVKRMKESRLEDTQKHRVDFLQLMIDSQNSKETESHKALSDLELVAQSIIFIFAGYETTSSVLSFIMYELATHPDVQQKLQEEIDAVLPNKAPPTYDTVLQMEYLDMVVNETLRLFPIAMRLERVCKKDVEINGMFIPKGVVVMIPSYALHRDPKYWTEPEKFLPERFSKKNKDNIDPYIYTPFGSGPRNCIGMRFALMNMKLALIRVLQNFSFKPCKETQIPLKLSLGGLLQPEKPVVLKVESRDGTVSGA
How it was run: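 20 nM human CYP3A4 with 25 uM Luciferin-PPXE (at KM) in 200 mM KPO4, preincubated 10 min with compound; NADPH regeneration started a 60 min RT reaction. Luciferin detected by luminescence, normalized to 57 uM ketoconazole as full inhibition.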

[9] = Confirmation and Secondary Assay for Modulators of Hemoglobin Beta Chain Splicing at IVS2 654 locus (AID 910); conditions: HeLa EGFP-654 splicing reporter, GFP fluorescence, 48 h; series mostly up to 46.1 µM;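 also: HeLa cells stably carrying EGFP split by mutant beta-globin IVS2-654 intron; per-well total GFP intensity by laser scanning cytometry after 2-day treatment; % of control where 0% means no effect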
How it was run: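 Readout: per-well total peak green fluorescence (488 nm ex, 500–520 nm em) from objects 5–250 µm, reflecting correct splicing of an EGFP-654 reporter. Compounds were applied for 2 days at 37 °C to overnight-plated HeLa EGFP-654 cells; controls were DMSO and 500 nM IVS2-654 PNA.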

[10] = Confirmation and Secondary Assay for Modulators of Hemoglobin Beta Chain Splicing at IVS2 705 locus (AID 930); conditions: HeLa EGFP-705 splicing reporter, GFP fluorescence, 48 h; series mostly up to 46.1 µM;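 also: HeLa cells stably expressing the EGFP-705 splicing reporter; GFP fluorescence per well restored by corrected splicing of the IVS2-705 intron in EGFP; % of control where 0% means no effect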
How it was run: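 First, HeLa EGFP-705 cells are seeded at 500/well in Optimem with 2% FCS and left overnight. Next, compound or DMSO is added for 2 days. Finally wells are laser-scanned and total peak GFP intensity scored.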

[11] = target: DNA dC->dU-editing enzyme APOBEC-3G (Homo sapiens) (UniProt Q9HC16); test: qHTS for inhibitors of Vif-A3G interactions: Validation (AID 588379); conditions: Vif-A3G protein interaction assay; series mostly up to 46.1 µM; also: 0% is about no effect
DNA dC->dU-editing enzyme APOBEC-3G (Homo sapiens), sequence (Q9HC16 whole entry, looked up): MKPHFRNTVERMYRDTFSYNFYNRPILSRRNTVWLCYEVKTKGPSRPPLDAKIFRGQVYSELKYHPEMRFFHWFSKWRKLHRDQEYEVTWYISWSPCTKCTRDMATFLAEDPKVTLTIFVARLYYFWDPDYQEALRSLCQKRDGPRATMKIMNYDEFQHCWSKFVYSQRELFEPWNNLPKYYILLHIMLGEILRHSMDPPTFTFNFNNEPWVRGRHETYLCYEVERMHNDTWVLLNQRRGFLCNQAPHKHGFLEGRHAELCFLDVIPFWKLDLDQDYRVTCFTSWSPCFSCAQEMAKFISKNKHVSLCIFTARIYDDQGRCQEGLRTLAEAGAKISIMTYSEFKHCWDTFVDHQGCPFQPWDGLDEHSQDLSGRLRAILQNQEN
How it was run: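 HeLa cells stably expressing Vif and A3G-eYFP, 700 cells/well, incubated overnight at 37 deg C, then exposed to compound overnight at 37 deg C. Inhibition of Vif-mediated degradation read as increased yellow fluorescence (Ex 488/Em 500-530) by laser-scanning cytometry.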

[12] = target: Cytochrome P450 3A4 (Homo sapiens) (UniProt P08684); test: qHTS Assay for Activators of Cytochrome P450 3A4 (AID 885); conditions: recombinant CYP3A4, Luciferin-PPXE luminescence, 60 min; series mostly up to 57.1 µM; also: nearly all actives have a fitted effect of over 65% in size
How it was run: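 Signal was normalized against complete inhibition by 57 uM ketoconazole. The reaction used 20nM CYP3A4 with 25uM Luciferin-PPXE, 10-min compound preincubation and a 60-min NADPH-supported step at RT.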

[13] = test system: CP215; test: qHTS profiling for inhibitors of Plasmodium falciparum proliferation (AID 504749); also: nearly all actives have a fitted effect of over 60% in size; also: potency is read from the fitted curve at half-maximal effect; conditions: P. falciparum in erythrocytes, SYBR Green DNA, 72 h; series mostly up to 12.8 µM
How it was run: as §1

[14] = test system: DFO2036; test: as above; conditions: P. falciparum in erythrocytes, SYBR Green DNA, 72 h; series mostly up to 12.8 µM
How it was run: as §1

[15] = test system: DIV17; test: as above; conditions: P. falciparum in erythrocytes, SYBR Green DNA, 72 h; series mostly up to 12.8 µM
How it was run: as §1

[16] = test system: GB4; test: as above; conditions: P. falciparum in erythrocytes, SYBR Green DNA, 72 h; series mostly up to 12.8 µM
How it was run: as §1

[17] = test system: ICS; test: as above; conditions: P. falciparum in erythrocytes, SYBR Green DNA, 72 h; series mostly up to 12.8 µM
How it was run: as §1

[18] = test system: P93_24; test: as above; conditions: P. falciparum in erythrocytes, SYBR Green DNA, 72 h; series mostly up to 12.8 µM
How it was run: as §1

[19] = test system: TAB109; test: as above; conditions: P. falciparum in erythrocytes, SYBR Green DNA, 72 h; series mostly up to 12.8 µM
How it was run: as §1

[20] = S16 Schwann cell PMP22 intronic element firefly luciferase assay (AID 624032); conditions: S16 rat Schwann cells, PMP22 element FLuc, 24 h; series mostly up to 25.7 µM;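 also: plate controls were DMSO for no effect and PTC124 positive control mean for full effect; nearly all actives have a fitted effect of over 30% in size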
How it was run: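 Luciferase reporter of PMP22 intronic-element expression in stably transfected S16 rat Schwann cells, read by ONE-Glo luminescence after 24 h compound exposure at 37 C. Activity scaled between DMSO (0%) and positive-control PTC124; concentration-effect curves quality-classified.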

CN1CCC[C@@H](CC2c3ccccc3Sc3ccccc32)C1
inactive: Potency [1] | outcome [4] | Potency [5] | Potency [7]
active: activity change, negative = inhibition [2] -49.6% | Potency [3] 0.316 µM | Potency [6] 3.98 µM

Cc1onc(-c2c(F)cccc2Cl)c1C(=O)N[C@H]1C(=O)N2[C@H]1SC(C)(C)[C@H]2C(=O)O
inactive: Potency [1] | activity change, negative = inhibition [2] -12.5%

C=C(C)[C@H]1CC[C@]2(C(=O)O)CC[C@]3(C)[C@@H](CC[C@H]4[C@@]5(C)CC[C@@H](O)C(C)(C)[C@@H]5CC[C@@]43C)[C@H]12
inactive: Potency [1] | activity change, negative = inhibition [2] -3.55%

COc1cc2ccc(=O)oc2c(O)c1O
active: Potency [1] 12.6 µM
inactive: Potency [8] | Potency [3] | Potency [9] | Potency [10] | outcome [11]

CC1(C)S[C@@H]2[C@H](NC(=O)[C@@H](N)c3ccccc3)C(=O)N2[C@H]1C(=O)O[C@H]1OC(=O)c2ccccc21
inactive: Potency [1] | Potency [12] | outcome [4] | Potency [6] | Potency [13] | Potency [7] | Potency [14] | Potency [15] | Potency [16] | Potency [17] | Potency [18] | Potency [19]
active: Potency [8] 1.58 µM

COc1cc(N)c(Cl)cc1C(=O)N[C@H]1CCN(CCCOc2ccc(F)cc2)C[C@H]1OC
inactive: Potency [1] | outcome [4] | Potency [13]
active: Potency [6] 5.01 µM

Cc1noc(C)c1-c1nc(Nc2ccncc2)c2ccccc2n1
inactive: Potency [12] | Potency [9] | Potency [10]
active: Potency [1] 0.1 µM | Potency [8] 0.316 µM

CO[C@@H]1CC[C@@]2(C)[C@@H](CC[C@@]3(C)[C@H]2CC=C2[C@H]4CC(C)(C)[C@H](O)[C@@H](OC(C)=O)[C@]4(CO)[C@H](O)C[C@]23C)[C@@]1(C)CO (tested in a mixture with another compound)
inactive: Potency [1]

CCOC(=O)O[C@]1(C(=O)COC(=O)CC)CC[C@@H]2[C@@H]3CCC4=CC(=O)C=C[C@@]4(C)[C@H]3[C@H](O)C[C@]21C
inactive: Potency [1] | Potency [12] | outcome [4] | Potency [20] | Potency [5] | Potency [6] | Potency [13] | Potency [7] | Potency [14] | Potency [15] | Potency [16] | Potency [17] | Potency [18] | Potency [19]

CNCCC=C1c2ccccc2C=Cc2ccccc21
inactive: Potency [12]
active: Potency [1] 6.31 µM | Potency [3] 5.01 µM

O=c1cc(-c2cccc(O)c2)oc2cc(O)ccc12
active: Potency [1] 5.01 µM | Potency [8] 12.6 µM
inactive: Potency [12] | Potency [3] | outcome [11]

C[C@@H](C(=O)O)c1ccc(C(=O)c2ccccc2)s1
active: Potency [1] 0.251 µM
inactive: activity change, negative = inhibition [2] 4.12% | Potency [12] | Potency [20] | Potency [6] | Potency [13] | Potency [7] | Potency [14] | Potency [15] | Potency [16] | Potency [17] | Potency [18] | Potency [19]

O=c1[nH]c(=O)n([C@@H]2C[C@H](O)[C@H](CO)O2)cc1C(F)(F)F
inactive: Potency [1] | activity change, negative = inhibition [2] 1.4%

NS(=O)(=O)c1cc2c(cc1C(F)(F)F)N[C@H](Cc1ccccc1)NS2(=O)=O
active: Potency [1] 15.8 µM
inactive: activity change, negative = inhibition [2] 17.7% | Potency [12] | outcome [4] | Potency [20] | Potency [6] | Potency [13] | Potency [7] | Potency [14] | Potency [15] | Potency [16] | Potency [17] | Potency [18] | Potency [19]

CC1(C)S[C@@H]2[C@H](NC(=O)C(N)c3ccccc3)C(=O)N2[C@H]1C(=O)O (some centres undefined)
inactive: Potency [1]

O=C1C=CC(=O)c2c1ccc1c2ccc2ccccc21
active: Potency [1] 0.794 µM | activity change, negative = inhibition [2] -25.7%

CC(=O)[C@@H]1CC[C@@H]2[C@@H]3C[C@H](C)C4=CC(=O)CC[C@@]4(C)[C@H]3[C@H](O)C[C@]21C
inactive: Potency [1] | activity change, negative = inhibition [2] -5.99% | Potency [12] | outcome [4] | Potency [20] | Potency [5] | Potency [13] | Potency [7] | Potency [15] | Potency [16] | Potency [18] | Potency [19]

CCN(CC)[C@@H](C)CN1c2ccccc2Sc2ccccc21
inactive: outcome [4] | Potency [20] | Potency [13] | Potency [14]
active: Potency [1] 0.501 µM | Potency [3] 0.158 µM | Potency [16] 5.73 µM

C#C[C@@]1(O)CC[C@@H]2[C@@H]3CCC4=CC(=O)CC[C@@H]4[C@H]3CC[C@]21CC
inactive: Potency [1]

O=C(O)[C@@H]1[C@@H]2C[C@H]3c4[nH]c5ccccc5c4CCN3C[C@@H]2CC[C@@H]1O
active: Potency [15] 5.73 µM
inactive: activity change, negative = inhibition [2] -27% | Potency [20] | Potency [5]
12.6 µM (active) and inactive: Potency [1]

FC(F)(F)c1ccccc1-c1ccc2ncnc(NC3CCNCC3)c2c1
active: Potency [1] 20 µM
inactive: activity change, negative = inhibition [2] 2.61% [at 7.69 µM] | Potency [9] | Potency [10]

C[C@@H]1O[C@H](O[C@@H]2[C@H](C)O[C@H](O[C@@H]3[C@H](C)O[C@H](O[C@H]4CC[C@]5(C)[C@@H](CC[C@@H]6[C@H]5C[C@@H](O)[C@]5(C)[C@@H](C7=CC(=O)OC7)CC[C@]65O)C4)C[C@@H]3O)C[C@@H]2O)C[C@H](O)[C@@H]1O
inactive: Potency [1]
